Most compounds without a hit are left out; they make up all but 11% or so of the library.
Pf growth 48h: P. falciparum growth inhibition at 48 hours (one generation) | P. falciparum luciferase growth in erythrocytes, 48 h | Potency, µM (doses to about 28.7 µM), inactives show at the highest dose activity change, negative = inhibition, actives largely listed as inhibitors | 310,000 compounds, 5.9% hits | AID 504832; further: on the % scale 0 is the no-effect control and ±100 the full control effect
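Firefly luciferase activity from engineered P. falciparum reports growth; inhibitors lower the luminescent signal. Cultures contained 2% hematocrit erythrocytes at 0.1% final parasitemia.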
AMA1-RON2 inh: disrupts binding of P. falciparum AMA1 to RON2. 360,000 compounds, 0.2% hits. Potency, µM (top dose mostly 58.2 µM), for inactives: at the highest dose activity change, negative = inhibition, most hits filed as inhibitors. AlphaScreen AMA1-biotinylated RON2 peptide binding;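 further: 0% = vehicle wells and -100% = peptide control; nearly all actives have a fitted effect of over 45% in size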
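AMA1 (3D7) with his tag at 25 nM final met compounds first, then biotinylated RON2 peptide at 25 nM; detection used donor plus acceptor beads, 10 µg/mL apiece, read by AlphaScreen after 30 min at room temperature.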
NS1 function inh: inhibitors of influenza NS1 protein function; Potency, µM (titrated, usually from 46.1 µM), for the others: at the top dose activity, positive = more growth; AID 2326; 270,000 compounds, 0.4% hits; calls by dose curve; further: actives are rising curves; nearly all actives have a fitted effect of over 50% in size
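Growth recovery, yeast-based: influenza A NS1 expressed in S. cerevisiae causes slow growth, and suppressors are detected by OD600. The parent strain without NS1 is used as positive control.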
Pf growth 96h: P. falciparum growth inhibition at 96 hours; P. falciparum luciferase reporter growth, 96 h; Potency, µM (doses to about 28.7 µM), inactives show top-dose activity change, negative = inhibition, actives largely listed as inhibitors; 320,000 compounds, 6.9% hits; AID 504834; further: on the % scale 0 is the no-effect control and ±100 the full control effect
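96 h incubation, 37 C, 5% CO2, of luciferase-reporter P. falciparum-infected RBCs (2% hematocrit, 0.05% parasitemia final) with test compounds; endpoint luminescence.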
Sm TGR inh: S. mansoni TGR enzyme inhibition; Q962Y6; purified TGR, DTNB reduction, TNB absorbance 405 nm; Potency, µM (titrated, usually from 114 µM), without a hit: at the top dose activity change, negative = inhibition, usual class: inhibitors; 360,000 compounds, 3% hits; further: on the % scale 0 is the no-effect control and ±100 the full control effect; nearly all actives have a fitted effect of over 60% in size
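Kinetic colorimetric format: TGR-catalysed, NADPH-driven DTNB reduction monitored via TNB absorbance. Enzyme dispensed at 20 nM; compound exposure 15 min at room temperature before reaction start.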
Starred values were filed as active, the others as inactive; ? = inconclusive; . = no result given; [ ] = remark or other dose. Unless noted, the call rests on the fitted dose curve; in most records, active means well fitted curve in the direction sought with a large enough effect; inconclusive means small, poorly fitted or top-dose-only effect, or another doubt; inactive means no such curve, though single readings can be large; an effect the other way counts as inactive or inconclusive. Potency means the concentration at half of the fitted maximal effect.

SMILES | Pf growth 48h | AMA1-RON2 inh | NS1 function inh | Pf growth 96h | Sm TGR inh
COc1ccc(-n2c(Cc3cccn3C)nnc2SCC(=O)NCc2ccccc2Cl)cc1 | 9.28µM* | -0.4% | -7.6% | 11.7µM* | -19.5%
C#Cc1ccc(CN2CCC(C(=O)Nc3ccc(Oc4ccccc4)nc3)CC2)cc1 | ? | -5.2% | -4.1% | 2.33µM* | 0.4%
CC1CN(C(=O)c2ccc(Cl)c(S(=O)(=O)NCc3ccco3)c2)CC(C)O1 (centres undefined) | -21.9% | 4.6% | . | -16.5% | -11.4%
O=C(Nc1cccc(F)c1)c1cccnc1NCCc1ccccc1 | -12.3% | 57.0% | -9.0% | ? | -5.7%
Cc1ccc2c(c1)sc[n+]2Cc1ccccc1 | 69.0% | ? | 0.2% | 21.9% | 5.62µM*
COc1ccc(Cc2n[nH]c(=S)n2C)cc1Br | 25.1% | 8.9% | 2.6% | 1.0% | 31.6µM*
Cc1nc([N+](=O)[O-])c(Sc2nc3ccccc3[nH]2)n1Cc1ccccc1 | ? | 16.4% | -2.8% | 4.15µM* | 20µM*
COc1ccccc1-c1cc(C(=O)Nc2cc(C)n(Cc3ccc(Cl)cc3)n2)no1 | 5.86µM* | -1.1% | 0.9% | 15.7% | -0.2%
CCNC(=O)C1(C)CCN(C(=O)c2ccccc2OC(F)(F)F)C1 (centres undefined) | . | 34.2% | . | . | .
O=C(NCC(c1cccnc1)N1CCN(Cc2ccccc2)CC1)C(=O)Nc1cccc(F)c1 (centres undefined) | . | . | . | . | -5.7%
COc1ccc2c3c(c(=O)oc2c1)C1O[C@](CCCCN2C(=O)c4ccccc4C2=O)(Cc2cc(OC)c(OC)cc21)O3 | 1.51µM* | . | ? | 40.6%[5.75 µM] | ?
CCCNC(=O)c1ccccc1NC(=O)c1cccc(-n2cnnn2)c1 | ? | -5.1% | . | -20.4% | -12.3%
O=[N+]([O-])c1cccc(/C=N/Nc2nccnc2Cl)c1 | 169.2% | -16.7% | 5.9% | 86.4% | 9.0%
N#Cc1ccc(CN2CCN(C(=O)CNC(=O)Cc3ccccc3)CC2)cc1 | -15.3% | -21.9% | . | 0.0% | -27.4%
O=C(COC(=O)Cc1ccc(Cl)c(Cl)c1)Nc1ccc2[nH]c(=O)[nH]c2c1 | 13.9% | -17.2% | . | 19.0% | 1.3%
Cc1ccc(NC2=Nc3ccccc3N3C2=Nc2c(c(C)nn2-c2ccccc2)C3c2ccc(O)c(O)c2)cc1 (centres undefined) | ? | -12.6% | ? | ? | -23.8%
CCCCCCSc1cccc(-c2nc3cc(C)ccn3c2NCc2ccccc2)c1 | ? | 72.7% | . | ? | 0.1%
CCOc1ccc(Br)cc1CNCc1cccnc1 | -14.5% | -2.9% | 9.6% | ? | 2.1%
Cc1nn(Cc2nnc(SCC(=O)Nc3ccc(Cl)cc3)n2C)c(C)c1[N+](=O)[O-] | -10.2% | 1.6% | 6.1% | -4.1% | -0.7%
COc1ccc(N2C(=O)/C(=C/c3ccc([N+](=O)[O-])cc3)C=C2c2ccccc2)cc1 | ? | -21.3% | 17.1% | 13.1µM* | -21.4%
COc1ccccc1N1CCN(C(=O)CCc2nnc3ccc(N4CCC(C)CC4)nn23)CC1 | 10.4µM* | -8.6% | -11.1% | -19.0% | -20.8%
Cn1cc(C(c2ccccc2OCC(=O)O)c2cn(C)c3ccccc23)c2ccccc21 | 32.0% | -25.8% | ? | 5.22µM* | 0.7%
Cc1ccccc1N(Cc1cc(=O)[nH]c2ccccc12)C(=O)CCl | 4.65µM* | . | 5.3% | 1.85µM* | 14.1µM*
Cn1c(=O)c(C(=O)Nc2ccccn2)c(O)c2ccccc21 | 150.8% | 57.3% | -33.1% | 10.4µM* | -9.5%
CCc1cccc(CC)c1NC(=O)c1ccccc1CCc1ccccc1 | 14.7µM* | -5.1% | -15.0% | 0.0% | 1.0%
SMILES | Pf growth 48h | AMA1-RON2 inh | NS1 function inh | Pf growth 96h | Sm TGR inh
CNC(=O)c1c(NC(=O)c2ccc(S(=O)(=O)N3CCCCC3)cc2)sc2c1CCC2 | . | . | . | . | 8.2%
O=C(NC1CC1)C1=C[C@@H](c2ccc(Br)cc2)C[C@@H](OCc2ccc(CO)cc2)O1 | 34.7% | -0.2% | -12.0% | 39.2% | 13.9%
COc1ccc(-c2cc(C(=O)Nc3cnn(Cc4ccc(F)cc4)c3)no2)cc1OC | . | . | . | . | -7.4%
Cc1nc2ccc([N+](=O)[O-])cc2c(=O)n1Cc1ccc(F)cc1 | -15.3% | -5.2% | 24.7% | 0.0% | 1.0%
Cc1cc(=O)oc2c3c(cc(OCC(=O)Nc4cccnc4)c12)OC(C)(C)CC3 | -24.1% | -5.2% | 1.4% | 1.31µM* | 0.4%
Cc1ccc(C2=NOC(=O)/C2=C\C=C\c2ccccc2)cc1 | -19.6% | -23.1% | 1.5% | 2.94µM* | ?
O=C(COC(=O)c1ccccc1)NCc1ccco1 | . | -1.3% | ? | 54.5% | -0.8%[11.4 µM]
O=C(Nc1ccc2nn(-c3ccccc3)nc2c1)c1ccc(-c2cccc(Cl)c2)o1 | . | . | . | . | 8.91µM*
CN(C)C(/C=C/Nc1ccc(O)cc1)=C(C#N)C#N | ? | 25.3% | . | 9.28µM* | -13.5%
Cc1ccc2oc(=O)cc(CN3CCOCC3)c2c1 | -3.1% | -6.4% | 2.7% | 7.38µM* | -6.9%
CCN1CCN(C(=O)c2cccc(OC3CCN(S(C)(=O)=O)CC3)c2)[C@@H](C)C1=O | 12.4% | 16.4% | -5.6% | 35.3% | 6.1%
CCOC(=O)C1CCN(Cc2nnnn2CCc2ccccc2)CC1 | 92.4% | -3.8% | 1.8% | 0.0% | -23.7%
O=C(Cc1coc2ccc3ccccc3c12)N1CCc2ccccc21 | -13.4% | -14.7% | 11.5% | 8.28µM* | 10.7%
NC(=O)c1ccc[n+](CC(=O)c2ccc(Br)cc2)c1 | -3.3% | 1.7% | . | 4.7% | 63.5%
COc1ccc(/C=N/NC(=O)c2ccncc2)cc1[N+](=O)[O-] | 28.9% | 16.6% | . | 4.15µM* | -5.2%
CS(=O)(=O)c1cccc(-c2nnc(NC(=O)c3ccc4c(c3)OCCO4)o2)c1 | . | . | . | . | 2.2%
COc1ccc(Cl)cc1NC(=O)CSc1cccc[n+]1[O-] | . | -4.6% | . | . | .
O=[N+]([O-])c1cc(Br)c(Nc2ccccc2)c([N+](=O)[O-])c1 | 0.522µM* | 25.1µM* | -63.9% | 10.1% | 11.2µM*
COc1ccc(NC(=O)CN2CCN(S(=O)(=O)c3cccs3)CC2)cc1Cl | ? | 0.0% | . | 11.7µM* | -8.7%
O=C(CCN1N=C(c2ccccc2)CCC1=O)NC1CCCC1 | 14.3% | 2.6% | 0.4% | ? | -4.3%
COCCCC1CCN(C(=O)C2CCC(=O)N(CC3CCCCC3)C2)CC1 (centres undefined) | 2.0% | 11.5% | -6.0% | 1.47µM* | -1.5%

Source: PubChem
